Bioassay records deposited in PubChem BioAssay by Buhrlage Lab, Dana-Farber Cancer Institute and Novartis Institutes for BioMedical Research (Cambridge, Mass).
USP7 inh: human USP7 deubiquitinase inhibition | purified USP7, Ub-rhodamine cleavage fluorescence | inhibition, % at 20 µM | hit rate 0.3% among 47,000 | AID 1645854
USP10 block: human USP10 deubiquitinase inhibition; inhibition, % at 20 µM; Q14694; AID 1645856; purified USP10, Ub-rhodamine fluorescence, 60 min; hit rate 1.1% among 47,000
USP17 inh: human USP17-like deubiquitinase inhibition; A8MUK1; purified USP17, Ub-rhodamine cleavage fluorescence, 3 h; inhibition, % at 50 µM; hit rate 6.5% among 47,000; AID 1645855
Target sequence (A8MUK1 whole entry, looked up): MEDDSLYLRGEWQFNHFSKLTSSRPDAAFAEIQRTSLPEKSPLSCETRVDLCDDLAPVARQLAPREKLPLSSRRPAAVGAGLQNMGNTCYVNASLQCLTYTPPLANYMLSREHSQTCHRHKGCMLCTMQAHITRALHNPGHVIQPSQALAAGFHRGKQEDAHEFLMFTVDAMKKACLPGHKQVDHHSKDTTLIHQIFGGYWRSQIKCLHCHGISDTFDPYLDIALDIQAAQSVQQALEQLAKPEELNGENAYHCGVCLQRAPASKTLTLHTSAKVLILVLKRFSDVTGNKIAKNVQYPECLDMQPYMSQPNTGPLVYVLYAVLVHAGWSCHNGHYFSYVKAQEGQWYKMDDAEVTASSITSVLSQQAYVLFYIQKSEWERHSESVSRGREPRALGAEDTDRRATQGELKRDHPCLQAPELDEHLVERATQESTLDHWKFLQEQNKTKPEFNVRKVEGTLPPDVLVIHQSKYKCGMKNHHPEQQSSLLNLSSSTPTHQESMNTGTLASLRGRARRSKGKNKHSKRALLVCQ
USP8 inh: human USP8 deubiquitinase inhibition | P40818 | purified USP8, Ub-rhodamine cleavage fluorescence, 30 min | inhibition, % at 20 µM | hit rate 4.2% among 47,000
USP30 inh: blocks human USP30 ubiquitin-rhodamine cleavage. Q70CQ3. purified USP30, Ub-rhodamine cleavage fluorescence. hit rate 5.3% among 47,000. inhibition, % at 25 µM
USP28 block: human USP28 deubiquitinase inhibition. purified USP28, Ub-rhodamine cleavage fluorescence, 30 min. inhibition, % at 25 µM. hit rate 3% among 47,000. AID 1645857
A number is an active result; . = inactive; / = no result given. An excerpt weighted towards active compounds, which were near 13% of everything screened. Rule as the data show it: active = inhibition above about 30%; inactive = the rest.

SMILES | USP7 inh | USP10 block | USP17 inh | USP8 inh | USP30 inh | USP28 block
O=C(Nc1ccc2c(c1)OCO2)c1ccc2nc(C(F)(F)F)sc2c1 | . | . | . | 55 | . | .
CCc1nc(-c2c(C)cc(C)nc2NC(=O)c2ccccc2C)no1 | . | . | . | . | . | .
CC(C)(NC(=O)c1ccc([N+](=O)[O-])cc1)c1nc2ccccc2[nH]1 | . | . | . | . | . | .
CN1C(=O)COc2ccccc2CCCC[C@@H]2[C@H]1CCCN2S(=O)(=O)N1CCOCC1 | . | . | . | . | 31 | .
COc1cccc(O[C@@H]2C[C@@H](NC(=O)c3cnco3)[C@H](N3CCCC3)[C@H]2O)c1 | . | . | / | . | . | .
CC(=O)c1c(C)[nH]c(C(=O)N2CCC(N3CCCCC3)CC2)c1C | . | . | . | . | . | .
Oc1cc(OCCN2CCCCC2)ccc1-c1[nH]ncc1-c1ccccc1 | . | . | . | 66.4 | . | .
CCC(C)C1NC(=O)C(CCC(N)=O)N(C)C(=O)C(C(C)C)N(C)C(=O)CNC(=O)C2CCCN2C(=O)C(Cc2ccccc2)NC(=O)C(C(C)CC)OC(=O)C(CCC(=O)O)N(C)C(=O)C(C(C)C)NC(=O)C2CCCCN2C1=O (centres undefined) | . | . | . | . | . | .
Cc1ccc(OCc2nc3ccccc3n2CC(=O)Nc2ccc(C(F)(F)F)cc2)cc1 | . | . | . | . | 38 | .
O=C(Cn1c(=O)n(-c2ccccc2)c(=O)c2ccc(C(=O)NCc3ccc4c(c3)OCO4)cc21)NCCC1=CCCCC1 | . | 31.8 | 32.9 | 74.7 | 55.6 | 41.2
COc1ccc(CNc2c(S(=O)(=O)c3ccccc3)cnc3ccccc23)cc1 | . | . | . | . | 35 | .
Cc1c(C(=O)N2CCCCCC2c2ccncc2)cnn1C(C)(C)C (centres undefined) | . | . | . | . | . | .
O=C(CSc1nncc2ccccc12)Nc1ccc2c(c1)OCO2 | . | . | . | . | 57.5 | .
CCCCCCCCC/C=C/C(=O)CCc1c(O)c(C=O)c2c(c1O)C(=O)OC2O (centres undefined) | 87 | 45 | 75 | 31 | . | 71
Cc1ccc(N2CC(C(=O)Nc3cccc(-c4noc(C)n4)c3)CC2=O)cc1 (centres undefined) | . | . | . | 40 | . | .
COc1ccccc1Cc1nc(-c2cn(-c3cccc(F)c3)nn2)no1 | . | . | . | . | 34 | .
CC(Oc1nncc2ccccc12)C(=O)Nc1ccc(Cl)cc1Cl (centres undefined) | . | . | 66.8 | . | 72.1 | .
Cn1nccc1-c1cnc(CC2CCN(C(=O)C(C)(C)C)CC2)cn1 | . | . | . | . | . | .
Cc1nn(-c2ccccc2)cc1-c1noc(C(=O)NCCCc2ccccc2)n1 | . | . | . | . | 32 | .
CC(=O)c1cc2c(cc1NC(=O)c1oc3c(c1C)-c1[nH]ncc1CC3)OCO2 | . | . | 43 | 31 | . | .
CS(=O)(=O)N[C@@H]1C[C@@H]2CO[C@H](c3ccccc3)C[C@@H]2C1 | . | . | . | . | . | .
CCCn1c(C(O)c2cccc3ccccc23)nc2ccccc21 (centres undefined) | . | . | . | 48.3 | . | .
CN(C(=O)CSc1nnc(-c2cc3ccccc3n2C)o1)c1ccccc1 | . | . | . | . | 52 | .
N#Cc1cccc(C(=O)NCC2(O)CCc3ccccc32)c1 (centres undefined) | . | . | . | . | . | .
COc1ccccc1Nc1ncc(C(=O)NCCc2ccc(Cl)cc2)c2ccccc12 | . | . | 80.9 | 37.3 | . | .
SMILES | USP7 inh | USP10 block | USP17 inh | USP8 inh | USP30 inh | USP28 block
O=C(CCc1c[nH]c2ccccc12)N1CCN(C(=O)c2ccncc2)CC1 | . | . | . | . | . | .
COc1ccccc1CN1C(=O)Cc2c(C)nc(C3CCCN(S(C)(=O)=O)C3)nc21 (centres undefined) | . | . | . | . | . | .
CCOC(=O)c1ccc(NC(=O)Cn2cc(S(=O)(=O)Cc3ccc(C)cc3)c3ccccc32)cc1 | . | . | . | . | . | .
O=C1CC(C(=O)Nc2cccc(F)c2)n2nc(SCc3ccccc3)nc2N1 (centres undefined) | . | . | . | . | 43 | .
Cc1nn(-c2ccccc2)c2[nH]c(=O)c(CNC3CCCCC3)cc12 | . | . | . | . | . | .
COc1ccc(CC(=O)Nc2cc(=O)[nH]c3nc(-c4ccccc4C)nn23)cc1 | . | . | . | . | . | .
COc1cc(C(=O)Nc2ccccc2Cc2ccccc2)cc(OC)c1OC | . | . | 32 | . | 36 | .
CC(=O)c1cccc(NC(=O)c2cc(-c3cccnc3)n[nH]2)c1 | . | . | 77.9 | . | 85.5 | 90.5
COc1ccccc1NC(=O)CSc1nnc(-c2cc3ccccc3n2C)o1 | . | . | . | . | . | .
O=c1[nH]c(-c2ccncc2)nc2c1CCN(Cc1ccc(Cl)cc1)C2 | . | . | . | . | 43 | .
Cc1nnc(-c2ccc3ccn(CC(=O)N4CCN(c5ccccc5)CC4)c3c2)o1 | . | 47.3 | 93.2 | 96.4 | 49.9 | .
COc1ccc(NC(=O)CSc2nccn(-c3ccc(F)c(F)c3)c2=O)cc1Cl | . | . | . | . | . | .
Cc1ccc(CNCc2c(C(=O)O)c(C)n(-c3ccccc3)c2C)cc1 | . | . | . | . | . | .
CCc1ccc2[nH]c3c(c(=O)c2c1)CN(CC(=O)NCc1ccc2c(c1)OCO2)CC3 | . | . | 70 | . | . | .
Cc1ccc(CSc2nnc(C3CCCN3)o2)cc1 (centres undefined) | . | . | . | . | . | .
COc1ccc(C(=O)N2CCC(=O)N(C)C[C@H]3COc4ccc(C)cc4[C@H]32)cc1 | . | . | . | . | . | .
COc1ccc(NC(=O)C(=O)NCCN2CCN(C(=O)c3c(F)cccc3F)CC2)cc1 | . | . | . | . | 33 | .
Cc1c(-c2noc(-c3ccncc3)n2)nnn1-c1ccccc1 | . | . | . | . | 31 | .
O=S(=O)(Nc1ccccc1Oc1ccccc1)c1ccccc1C(F)(F)F | . | . | . | . | 31 | .
COc1ccccc1NC(=O)c1ccc(Cn2nc(C)c(Cl)c2C)cc1 | . | . | . | . | . | .
O=[N+]([O-])c1ccc2[nH]cc(S(=O)(=O)Nc3ccc(Cl)cc3)c2c1 | . | . | . | . | . | .
O=C(CCCCCn1c(=O)c2sccc2n(CC(=O)c2ccc(Cl)c(Cl)c2)c1=O)NCc1ccc2c(c1)OCO2 | . | 46.1 | . | 89.3 | . | .
O=C1NC(Cc2c[nH]c3ccccc23)C(=O)NC1Cc1c[nH]c2ccccc12 (centres undefined) | . | . | . | . | . | .
CC(Nc1ccccc1)c1nc2scc(-c3ccccc3)c2c(=O)[nH]1 (centres undefined) | . | . | . | . | . | .
O=C(COc1ccc(Cl)cc1)Nc1noc(-c2ccccc2)n1 | . | 50 | . | 88 | 69 | 58
COc1cc(C2CCN(S(=O)(=O)c3ccccn3)CC2)on1 | . | . | . | . | . | .
Cc1ccc(-c2c(C(=O)Nc3ccc(S(N)(=O)=O)cc3)oc(=O)c3ccccc23)cc1 | . | . | 57 | . | . | .
COCCCn1c(C(=O)Nc2ccccc2OC)cc2c(=O)n3ccccc3nc21 | / | . | 77 | . | 35 | .
